According to PubChem BioAssay AID430 (Sanford-Burnham Center for Chemical Genomics, 2006):
About 1,100 (1.7%) of roughly 63,000 compounds were called active. No stated cut-off is given here; in the data, active means cytotoxicity above about 50%; inactive means the rest. For the sample, actives were picked, then their nearest neighbours and some compounds at random. Measured potencies and affinities stand elsewhere.

Experiment: HPDE-C7 pancreatic duct cell viability loss – fluorescence, HTS (AID 430);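 further: cells exposed to compound for 48 hours before viability readout; 0% = vehicle and 100% = reference cytotoxic drug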
Details: HPDE-C7 pancreatic duct cells viability, at 10 µM, stronger effect = higher value
In the case of `CN(CCNC(=O)Cn1c(=O)sc2ccccc21)Cc1ccccc1`, the cytotoxicity was 10.4% (inactive).
In the case of `Cc1ccc(S(=O)(=O)Nc2ccc(S(=O)(=O)N3CCCC3)cc2)cc1`, the cytotoxicity was 8.3% (inactive).
For `Cn1cccc1Cc1nnc(SCC(=O)NCC2CCCO2)n1-c1ccc(F)cc1` (stereo not given), the cytotoxicity was 0.9% (inactive).
In the case of `CCOc1ccccc1Nc1nc(N)nc(CSc2nncn2C)n1`, the cytotoxicity was -1.9% (inactive).
For `COc1cc(-c2csc(N3CCOCC3)n2)cc(OC)c1OC`, the cytotoxicity was 4.3% (inactive).
With `O=C(c1ccco1)N1c2ccccc2Sc2ccccc21` the cytotoxicity was 4.4% (inactive).
With `CCOc1ccc(C2=Nn3c(nnc3-c3ccc(OC)cc3)SC2)cc1` the cytotoxicity was 45.9% (inactive).
With `CCN(CC)c1ccc(NC(=O)c2cccc(OC)c2)c(C)c1` the cytotoxicity was 39.6% (inactive).
In the case of `CCOc1ccccc1C1CC(=O)Nc2cc3c(cc21)OCCO3` (stereo not given), the cytotoxicity was 51.1% (active).
With `CCOC(=O)C1CCN(Cc2ccc(OC)c(C)c2OC)CC1` the cytotoxicity was 2.2% (inactive).
With `O=S(=O)(Nc1nc2ccccc2nc1NCCO)c1cccc(Cl)c1` the cytotoxicity was 12.5% (inactive).
In the case of `Cc1cccc(N(CC(=O)NC2CCCC2)C(=O)CS(=O)CC(=O)Nc2ccc3c(c2)OCO3)c1` (stereo not given), the cytotoxicity was 0.1% (inactive).
With `COc1cnn(-c2ccccc2)c(=O)c1N(C)C` the cytotoxicity was -1.2% (inactive).
With `COc1ccc2c(c1)C1(Nc3ccccc3C(=O)N1c1ccccc1)C(=O)N2` (stereo not given) the cytotoxicity was -14.8% (inactive).
For `Cc1ccc(-n2c(SCC(N)=O)nnc2-c2cccnc2)c(C)c1`, the cytotoxicity was -1.8% (inactive).
In the case of `O=c1c2c3nc4ccccc4nc3n(/N=C/c3cccs3)c2ncn1-c1ccccc1`, the cytotoxicity was -19.9% (inactive).
With `Cc1cc(Cl)ccc1N=Cc1c(O)n(C)c(=O)n(C)c1=O` the cytotoxicity was -4.4% (inactive).
In the case of `O=C(Oc1c(Cl)cc(Cl)c2cccnc12)N1CCOCC1`, the cytotoxicity was 3.3% (inactive).
With `Cc1ccc(S(=O)(=O)c2c(C)nn(C(C)(C)C)c2OC(=O)c2cccs2)cc1` the cytotoxicity was -6.5% (inactive).
For `CCN(CC)CCCN1C(=O)C(=O)/C(=C(/O)c2ccc(OC)c(Cl)c2)C1c1ccco1` (stereo not given), the cytotoxicity was 4.6% (inactive).
In the case of `COc1ccc(N2CC(O)=C(c3nc4ccccc4s3)C2=N)c(OC)c1`, the cytotoxicity was 20.6% (inactive).
In the case of `COc1cc(-c2nnc3sc(-c4ccncc4)nn23)cc(OC)c1OC`, the cytotoxicity was -12.2% (inactive).
In the case of `Cc1ccccc1-n1c(C)nnc1SCC(=O)N1CC(=O)Nc2ccccc21`, the cytotoxicity was 4.2% (inactive).
For `CCC(C)(C)n1nnnc1C(c1ccccc1F)N1CCC(C(N)=O)CC1` (stereo not given), the cytotoxicity was 56.3% (active).
With `C=CCn1c(C)cc(C(=O)CSc2nnc(Cc3ccccc3)o2)c1C` the cytotoxicity was -20.7% (inactive).
With `COc1ccc(OC)c(Nc2cc(-c3ccccc3)nc(N)n2)c1` the cytotoxicity was 68.5% (active).
With `Cc1nn(-c2ccccc2C(=O)O)c(=O)c2ccccc12` the cytotoxicity was 0.5% (inactive).
In the case of `O=C(CCS(=O)(=O)c1cccc2nsnc12)N1CCN(C(=O)c2ccco2)CC1`, the cytotoxicity was -15.9% (inactive).
In the case of `CCOC(=O)CSC1=C(C#N)C(c2ccc(F)cc2)C(C(C)=O)=C(C)N1` (stereo not given), the cytotoxicity was 0.3% (inactive).
In the case of `COC(=O)C1=C(C)NC(C)=C(C(=O)OC)C1c1ccc(OC(=O)c2ccco2)cc1`, the cytotoxicity was -0.4% (inactive).
In the case of `Cc1onc(-c2ccccc2Cl)c1C(=O)Oc1cc(N)n(S(=O)(=O)c2ccc(F)cc2)n1`, the cytotoxicity was 32.7% (inactive).
With `COC(=O)c1ccccc1NC(=O)c1ccc(COc2ccccc2)o1` the cytotoxicity was -7.8% (inactive).
With `Cc1ccc(-c2cc(-c3ccccc3Cl)[nH]n2)c(O)c1` the cytotoxicity was 67.3% (active).
In the case of `Cc1cccc(C)c1NC1=NC(C)(C)N=C(N)N1`, the cytotoxicity was 10.8% (inactive).
With `Cc1cccn2c(=O)c3cc(C(=O)N4CCN(c5ccccc5)CC4)n(C)c3nc12` the cytotoxicity was -18.3% (inactive).
With `CCN1C(=O)c2cccc3c(NC(=O)c4ccc5c(c4)OCCO5)ccc1c23` the cytotoxicity was 84.7% (active).
In the case of `Cc1ccc(CNC(=O)CN2CCN(Cc3ccc(C)cc3)C2=O)cc1`, the cytotoxicity was -20.9% (inactive).
With `N#Cc1ccccc1Cn1c(=O)n(Cc2ccc(C(=O)NCc3ccco3)cc2)c(=O)c2ccccc21` the cytotoxicity was 7.9% (inactive).
For `CCOC(=O)C1=C(CSc2nc3c(cc2C#N)CN(C)CC3)OC(N)=C(C#N)C1c1ccccc1` (stereo not given), the cytotoxicity was 3.4% (inactive).
In the case of `COc1ccc(-c2nc(CN3CCC(C(=O)NC(C)C)CC3)c(C)o2)cc1OC`, the cytotoxicity was -10.9% (inactive).
With `O=C(NCc1ccc2c(c1)OCO2)c1ccc2c(=O)n(C3CCCC3)c(=O)[nH]c2c1` the cytotoxicity was 2.7% (inactive).
For `CCCCn1c(-c2nonc2NC(=O)c2ccccc2Cl)nc2ccccc21`, the cytotoxicity was 69.4% (active).
With `Oc1ccccc1-c1nnc(COc2ccc(Cl)cc2Cl)o1` the cytotoxicity was 35.9% (inactive).
With `CCC(C)NC(=O)CCS(=O)(=O)c1ccc2c(c1)n(C)c(=O)c(=O)n2C` (stereo not given) the cytotoxicity was -0.5% (inactive).
For `CC(Sc1nnc(C2CCCCC2)n1N)C(=O)NCc1ccc2c(c1)OCO2` (stereo not given), the cytotoxicity was 0.2% (inactive).
For `CN1CCN(c2nc(-c3cccs3)cc(C(F)(F)F)n2)CC1`, the cytotoxicity was 1.7% (inactive).
For `CCOC(=O)Nc1ccc2c(c1)N(C(=O)CCN1CCOCC1)c1ccccc1S2=O` (stereo not given), the cytotoxicity was 85.2% (active).
For `Cc1ccccc1-n1c(N)cc(=O)[nH]c1=S`, the cytotoxicity was -2.2% (inactive).
With `CCOC(=O)c1c(CN2CCCCC2)n(C)c2cc(Br)c(OC)cc12` the cytotoxicity was 8.3% (inactive).
With `O=C(Nc1ccccc1)N(Cc1cccs1)C1CCCC1` the cytotoxicity was -7.6% (inactive).
For `CCOc1ccc(-c2cc(C(=O)N3CCN(c4ccccn4)CC3)c3ccccc3n2)cc1`, the cytotoxicity was 56.9% (active).
In the case of `CC1(C)CC(=O)c2cnn(-c3nc4ccccc4[nH]3)c2C1`, the cytotoxicity was -0.3% (inactive).
With `CCOC(=O)c1c(C)oc2c1c1c(c3ccccc32)OCN(Cc2cccnc2)C1` the cytotoxicity was 2.1% (inactive).
For `Cc1noc(C(=O)N2CCN(c3ccc(F)cc3)CC2)c1Cl`, the cytotoxicity was -11.2% (inactive).
With `Cc1c(-c2nc(N)nc(Nc3ccccc3F)n2)oc2ccccc12` the cytotoxicity was 15% (inactive).
With `COc1ccccc1-c1nnc2sc(-c3ccc(N(C)C)cc3)nn12` the cytotoxicity was 44.4% (inactive).
With `CCOc1ccc(-c2[nH]ncc2Oc2ccccc2OC)c(O)c1` the cytotoxicity was 65.8% (active).
With `Cc1cccc(S(=O)(=O)c2c(N)n(/N=C/c3ccco3)c3nc4ccccc4nc23)c1` the cytotoxicity was 26.6% (inactive).
For `Cc1ccc2c(c1)C(c1ccc(F)cc1)N(C(=O)C1CC1)CC(=O)N2` (stereo not given), the cytotoxicity was -2% (inactive).
For `Cn1c(-c2ccc3c(c2)OCO3)cnc1NCc1cccc(Cl)c1`, the cytotoxicity was 71.3% (active).
With `COC(=O)c1ccccc1NC(=O)Cn1c(-c2nonc2N)nc2ccccc21` the cytotoxicity was 47% (inactive).
With `COc1ccccc1N1CCN(C(=O)c2ccc3nc(-c4ccco4)c(-c4ccco4)nc3c2)CC1` the cytotoxicity was 8.9% (inactive).
With `COC(=O)c1sc(NC(=O)Cc2cccs2)nc1C` the cytotoxicity was -9.1% (inactive).
For `Cc1ccc(SC(C)C(=O)NCC(C)C)cc1` (stereo not given), the cytotoxicity was -2.6% (inactive).
For `COCc1nnc(NC(=O)c2ccc(S(=O)(=O)N(C)c3ccccc3)cc2)o1`, the cytotoxicity was 42.1% (inactive).
For `Cc1ccc2nc(Nc3nc(=O)c4ccccc4n3C)nc(C)c2c1`, the cytotoxicity was 13.7% (inactive).
For `Cc1[nH]c(=O)[nH]c(=O)c1S(=O)(=O)N1CCCC(C(=O)NCCc2ccc(Cl)cc2)C1` (stereo not given), the cytotoxicity was -9.4% (inactive).
With `COc1ccc(N2CCN(c3ncnc4c3cnn4-c3ccc(C)cc3C)CC2)cc1` the cytotoxicity was 0.4% (inactive).
In the case of `O=C(NCc1ccco1)C1OCCc2ccccc21` (stereo not given), the cytotoxicity was -15.1% (inactive).
For `CCc1nnc(NC(=O)c2cccc(OC)c2)s1`, the cytotoxicity was -1.7% (inactive).
In the case of `CCCSc1ccc2nc(NC(=O)OC)[nH]c2c1`, the cytotoxicity was 67.1% (active).
For `Cc1ccccc1OCC(O)Cn1c(SC(C)C)nc2c1c(=O)[nH]c(=O)n2C` (stereo not given), the cytotoxicity was 0.7% (inactive).
In the case of `COc1ccc(C(C#N)N2CCCCC2)cc1OC` (stereo not given), the cytotoxicity was -1.7% (inactive).
For `c1ccc(Nc2nc(N3CCOCC3)nc(N3CCOCC3)n2)cc1`, the cytotoxicity was 3.2% (inactive).
With `CCOC(=O)COc1cccc2c(=O)n(CC(=O)NCc3ccc4c(c3)OCO4)ccc12` the cytotoxicity was 60.6% (active).
With `O=C(c1ccco1)N1CCN(c2ncnc3c2cnn3-c2ccccc2)CC1` the cytotoxicity was -6.3% (inactive).
For `CSc1nc(N)nc(SCC(=O)c2ccccc2)c1C#N`, the cytotoxicity was 13.7% (inactive).
For `Cc1ccnc(Sc2nc3c(c(=O)[nH]c(=O)n3C)n2CCCc2ccccc2)n1`, the cytotoxicity was -9.5% (inactive).
For `CCCS(=O)(=O)N1CCC(C(=O)NCCN2CCCC2)CC1`, the cytotoxicity was 2.1% (inactive).
In the case of `CC1=C(C(=O)Nc2ccccc2)C(c2ccco2)C(C#N)=C(SCC(=O)OC(C)C)N1` (stereo not given), the cytotoxicity was 42.1% (inactive).
In the case of `N#CCSc1nc2cc(C(=O)N3CCC(C(N)=O)CC3)ccc2c2nc3ccccc3n12`, the cytotoxicity was 75.7% (active).
For `O=C1c2ccccc2C(=O)N1CCSc1nncs1`, the cytotoxicity was -8.3% (inactive).
With `CN(Cc1ccccc1)C(=O)CCS(=O)(=O)c1ccc2c(c1)n(C)c(=O)c(=O)n2C` the cytotoxicity was -7% (inactive).
With `COc1ccc(C(=O)CSc2nnc(-c3cc4ccccc4cc3O)n2Cc2ccco2)cc1` the cytotoxicity was 55.6% (active).
In the case of `Cc1ccc2c(c1)c1ncnc(N3CCOCC3)c1n2C`, the cytotoxicity was -13.7% (inactive).
For `Cc1nn(-c2ccccc2)c(OC(=O)c2cccs2)c1S(=O)(=O)c1ccccc1`, the cytotoxicity was -5.8% (inactive).
For `C=CCOC(=O)c1[nH]c2c(c1C)C(=O)CC(c1cc(OC)c(OC)c(OC)c1)C2` (stereo not given), the cytotoxicity was -23.8% (inactive).
For `COCc1cc(=O)[nH]c(Nc2nc3ccccc3o2)n1`, the cytotoxicity was 34.6% (inactive).
With `CCCCn1c(=O)[nH]c(=O)c2c1nc(COC(=O)c1c(C)noc1C)n2CCC` the cytotoxicity was -7% (inactive).
With `Cc1ccc(S(=O)(=O)N(C)CC(=O)N2CCN(c3ccccn3)CC2)cc1` the cytotoxicity was 6.4% (inactive).
In the case of `CC1=C(C(=O)Nc2ccccc2)C(c2ccncc2)C(C#N)=C(SCC(=O)NC2CC2)N1` (stereo not given), the cytotoxicity was -16.3% (inactive).
For `COC(=O)CC(=O)CSc1nc2c(cc1C#N)CCC2`, the cytotoxicity was 76.1% (active).
For `CCCCOC(=O)n1c(=O)oc2cc(S(=O)(=O)N3CCCCC3)ccc21`, the cytotoxicity was 4.7% (inactive).
For `O=c1nc(-c2ccccc2)cc(-c2ccccc2)[nH]1`, the cytotoxicity was -1.2% (inactive).
With `O=C(Nc1cccnc1)c1cc(-c2cccs2)on1` the cytotoxicity was 14.1% (inactive).
